# This is part of a sample that, as a whole, favours compounds with a hit. Of some 79,000 tested, about 15% had one in any assay. Values without a mark were called inactive. The source made the active and inactive calls. Rule as the data show it: active = growth inhibition above about 70%; inactive = the rest.
# Assay: NCI Yeast Anticancer Drug Screen. Data for the wt2 strain (AID 169);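 also: 0% = growth of vehicle-treated yeast cultures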
# Conditions: S. cerevisiae wt2 strain growth inhibition; at 1.2 µM; active compounds read high
# Summary of the method: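 Compound exposure of yeast; growth compared with vehicle controls; inhibition reported.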
row,SMILES,growth inhibition [%]
1,Cc1cccc2c(C(O)CBr)cc(-c3ccc(Cl)cc3)nc12 (centres undefined),-4
2,CN(C)C[C@H]1CC[C@@H](CN(C)C)C1=O,-46
3,CC1=C(SCCO)C(=O)c2ccccc2C1=O,-2
4,COC(=O)CCNc1c2ccccc2nc2cccc([N+](=O)[O-])c12,5
5,CC(/C=C/c1ccc2c(c1)OCO2)[N+](=O)[O-] (centres undefined),10
6,COC(=O)C1=C(C)NC(C)=C(C(=O)OCCCN2CCC(c3ccccc3)(c3ccccc3)CC2)C1c1cccc([N+](=O)[O-])c1 (centres undefined),-4
7,CCOC(=O)c1cnc2c(C(F)(F)F)cccc2c1N=[N+]=[N-],-1
8,O=[N+]([O-])c1cc2no[n+]([O-])c2cc1N1CCCCC1,0
9,COC(=O)c1ccc(NCC2=CC(=O)C=CC2=O)cc1O,20
10,S=C(Nc1ccc(Cl)c(Cl)c1)SCc1ccc2c(c1)OCO2,14
11,O=S(=O)(CCCl)c1ccccc1Cl,8
12,CN(C)c1ccc(Sc2ccc3nc(N)nc(N)c3c2)cc1,-4
13,CC(C)C1=CCC2C(=C1)CCC1C(C)(C(=O)O)CCCC21C (centres undefined) (tested in a mixture with another compound),-60
14,Cc1ccc(S(=O)(=O)Oc2cc(Cl)c(Cl)cc2Cl)cc1,1
15,CSC(=S)Nc1cc(C)ccn1,-7
16,CC(C)c1cc(C(C)C)c(O)c(C([O-])[O-])c1.CC(C)c1cc(C(C)C)c(O)c(C([O-])[O-])c1.CC(C)c1cc(C(C)C)c(O)c(C([OH2+])[OH2+])c1.CC(C)c1cc(C(C)C)c(O)c(C([OH2+])[OH2+])c1.[Cu+2].[Cu+2].[OH3+].[OH3+],-4

row,SMILES,growth inhibition [%]
1,CC(Br)C(=O)c1ccc2cc(Br)c3ccccc3c2c1 (centres undefined),-3
2,O=C(Nc1ccccc1)OCCc1ccc(Cl)c(Cl)c1,-7
3,O=Cc1cccc2ccc3ccccc3c12,-2
4,CC1(Cl)CC(O)C2(CC1Br)C1(C)OC1C1OC1(Br)C2(C)C (centres undefined),-10
5,Cc1cc(O)cc(O)c1N=Nc1ccc([N+](=O)[O-])cc1,5
6,CCCCCCCCCCCCCC[N+](C)(CC(=O)[O-])Cc1ccccc1 (centres undefined),-6
7,CC1=NN(c2cccc(Cl)c2)C(=O)C1,-31
8,CC(=O)OCc1ccc(O)c(C=O)c1,-36
9,Cc1ccc2ccc3cccc4ccc1c2c34,-1
10,Cc1nc(-[n+]2nc(-c3ccncc3)nn2-c2ccccc2)sc1C,-2
11,C(CCSC1=NCCN1)CSC1=NCCN1 (tested in a mixture with another compound),-2
12,CCCCCCCCCCC(=O)Cl,5
13,COC1C=COC2(C)Oc3c(C)c(O)c4c(c3C2=O)/C(=N/C2CCC(O)OC2C)C=C(NC(=O)/C(C)=C\C(=O)C2CC2C(O)C(C)C(O)C(C)C(OC(C)=O)C1C)C4=O (centres undefined),-1
14,O=C1CSC(/C=C/c2ccccc2)N1c1ccc(-c2ccc(-n3c(-c4ccccc4)nc4ccccc4c3=O)cc2)cc1 (centres undefined),-3
15,Brc1ccc(-c2cc3c(cc2C2SCCS2)OCO3)cc1,-1
16,Oc1ccc2ccccc2c1C(c1ccc(Cl)cc1)c1c(O)ccc2ccccc12,-22

# Same assay, conditions: S. cerevisiae wt2 strain growth inhibition; at 3.7 µM; active compounds read high
row,SMILES,growth inhibition
1,Cc1cccc2c(C(O)CBr)cc(-c3ccc(Cl)cc3)nc12 (centres undefined),-6%
2,CN(C)C[C@H]1CC[C@@H](CN(C)C)C1=O,-45%
3,CC1=C(SCCO)C(=O)c2ccccc2C1=O,0%
4,COC(=O)CCNc1c2ccccc2nc2cccc([N+](=O)[O-])c12,27%
5,CC(/C=C/c1ccc2c(c1)OCO2)[N+](=O)[O-] (centres undefined),97% (active)
6,COC(=O)C1=C(C)NC(C)=C(C(=O)OCCCN2CCC(c3ccccc3)(c3ccccc3)CC2)C1c1cccc([N+](=O)[O-])c1 (centres undefined),25%
7,CCOC(=O)c1cnc2c(C(F)(F)F)cccc2c1N=[N+]=[N-],1%
8,O=[N+]([O-])c1cc2no[n+]([O-])c2cc1N1CCCCC1,74% (active)
9,COC(=O)c1ccc(NCC2=CC(=O)C=CC2=O)cc1O,56%
10,S=C(Nc1ccc(Cl)c(Cl)c1)SCc1ccc2c(c1)OCO2,90% (active)
11,O=S(=O)(CCCl)c1ccccc1Cl,32%
12,CN(C)c1ccc(Sc2ccc3nc(N)nc(N)c3c2)cc1,-1%
13,CC(C)C1=CCC2C(=C1)CCC1C(C)(C(=O)O)CCCC21C (centres undefined) (tested in a mixture with another compound),-40%
14,Cc1ccc(S(=O)(=O)Oc2cc(Cl)c(Cl)cc2Cl)cc1,-9%
15,CSC(=S)Nc1cc(C)ccn1,-13%
16,CC(C)c1cc(C(C)C)c(O)c(C([O-])[O-])c1.CC(C)c1cc(C(C)C)c(O)c(C([O-])[O-])c1.CC(C)c1cc(C(C)C)c(O)c(C([OH2+])[OH2+])c1.CC(C)c1cc(C(C)C)c(O)c(C([OH2+])[OH2+])c1.[Cu+2].[Cu+2].[OH3+].[OH3+],-2%

row,SMILES,growth inhibition
1,CC(Br)C(=O)c1ccc2cc(Br)c3ccccc3c2c1 (centres undefined),-1%
2,O=C(Nc1ccccc1)OCCc1ccc(Cl)c(Cl)c1,-6%
3,O=Cc1cccc2ccc3ccccc3c12,-2%
4,CC1(Cl)CC(O)C2(CC1Br)C1(C)OC1C1OC1(Br)C2(C)C (centres undefined),-5%
5,Cc1cc(O)cc(O)c1N=Nc1ccc([N+](=O)[O-])cc1,11%
6,CCCCCCCCCCCCCC[N+](C)(CC(=O)[O-])Cc1ccccc1 (centres undefined),9%
7,CC1=NN(c2cccc(Cl)c2)C(=O)C1,-28%
8,CC(=O)OCc1ccc(O)c(C=O)c1,-30%
9,Cc1ccc2ccc3cccc4ccc1c2c34,7%
10,Cc1nc(-[n+]2nc(-c3ccncc3)nn2-c2ccccc2)sc1C,2%
11,C(CCSC1=NCCN1)CSC1=NCCN1 (tested in a mixture with another compound),10%
12,CCCCCCCCCCC(=O)Cl,1%
13,COC1C=COC2(C)Oc3c(C)c(O)c4c(c3C2=O)/C(=N/C2CCC(O)OC2C)C=C(NC(=O)/C(C)=C\C(=O)C2CC2C(O)C(C)C(O)C(C)C(OC(C)=O)C1C)C4=O (centres undefined),1%
14,O=C1CSC(/C=C/c2ccccc2)N1c1ccc(-c2ccc(-n3c(-c4ccccc4)nc4ccccc4c3=O)cc2)cc1 (centres undefined),-3%
15,Brc1ccc(-c2cc3c(cc2C2SCCS2)OCO3)cc1,-11%
16,Oc1ccc2ccccc2c1C(c1ccc(Cl)cc1)c1c(O)ccc2ccccc12,-36%

# — PubChem BioAssay (NCI)
